Measurements taken from PubChem BioAssay (NCATS).
Records with an inconclusive call do not appear. The source made the active and inactive calls. Unless noted, calls follow the shape of the dose curve; as a rule, active = well fitted curve in the direction sought with a large enough effect; inconclusive = small, poorly fitted or top-dose-only effect, or another doubt; inactive = no such curve, though single readings can be large; an effect the other way counts as inactive or inconclusive.

What was measured:
[1] = qHTS Assay for Identification of Small Molecule Agonists for Thrombopoietin (TPO) Signaling Pathway (AID 917); conditions: TPO signaling pathway reporter cells, agonist qHTS, stimulated with TPO at its EC50; series mostly up to 38.5 µM
Procedure, shortened: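 Stimulation at the TPO EC50 (26 pM final) was used to detect activators. Ba/F3 mouse cells bearing human TPO receptor and a luciferase reporter under the Glycoprotein IIb promoter were exposed to compounds for 24 hrs at 37 C.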

[2] = biological target: Muscarinic acetylcholine receptor M1 (Rattus norvegicus) (UniProt P08482); test: qHTS Assay for Antagonists of Acetylcholine Muscarinic M1 Receptor: Measurement of IP-One Response (AID 944); conditions: CHO-M1 cells, IP-One HTRF, antagonist mode; series mostly up to 46.1 µM; also: nearly all actives have a fitted effect of over 75% in size
Procedure, shortened: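 Read-out: HTRF competition between d2-IP1 and Eu-cryptate anti-IP1 antibody, emission 620 and 665 nm. Stimulus was carbachol, EC80 (200 nM), for 30 min in M1-CHO cells (rat receptor), after 10 min compound pre-treatment.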

[3] = biological target: Pyruvate kinase (Leishmania mexicana) (UniProt Q27686); test: qHTS Validation Assay for Inhibitors of Leishmania Mexicana Pyruvate Kinase (AID 945); conditions: purified L. mexicana pyruvate kinase, enzyme activity, E451W mutant enzyme; series mostly up to 57.5 µM
Procedure, shortened: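 Luminescent ATP detection (PKLight) after a 1 h room-temperature reaction of 0.2 nM LmPYK E451W mutant with 0.5 mM PEP and 0.1 mM ADP at pH 7.2. Activity is normalized to DMSO-only control wells.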

[4] = biological target: Pyruvate kinase PKM (Homo sapiens) (UniProt P14618); test: qHTS Assay for Activators of Human Muscle Pyruvate Kinase (AID 954; active = well fitted curve in the direction sought with a large enough effect, not every such curve was filed as active); conditions: purified human muscle pyruvate kinase, luciferase-coupled luminescence, 1 h; series mostly up to 57.5 µM
Procedure, shortened: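 A coupled luminescent readout tracked ATP made from ADP by purified PKM2. Final conditions included 0.1 nM enzyme, PEP and ADP at 0.5 and 0.1 mM, pH 7.2 imidazole buffer with BSA, and a one-hour room-temperature reaction.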

[5] = biological target: Alpha-galactosidase A (Homo sapiens) (UniProt P06280); test: Counterscreen for Glucocerebrosidase Inhibitors: qHTS Assay for Human alpha-Galactosidase at pH 4.5 (AID 992); conditions: purified enzyme, fluorogenic substrate; series mostly up to 76.9 µM
Procedure, shortened: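 Citrate buffer pH 4.5, Tween-20 0.005%. Enzyme 2 nM, substrate 80 uM, 20 min RT. Stop pH 10. Fluorescence Ex 365/Em 440. AC50 by Hill fit.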

[6] = biological target: alpha-glucosidase (Oryza sativa, rice) (UniProt Q653V4); test: Counterscreen for Glucocerebrosidase Inhibitors: qHTS Assay for Rice alpha-Glucosidase at pH 5.0 (AID 997); conditions: rice alpha-glucosidase enzyme activity; series mostly up to 76.9 µM
Procedure, shortened: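 Endpoint fluorogenic assay at pH 5.0: compounds (0.7 nM to 77 uM) titrated against 4 nM rice enzyme and 400 uM 4-MU-alpha-glucoside for 20 min at room temperature; NaOH/glycine stop, read ex 365/em 440 nm, Hill-fitted AC50.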

[7] = S16 Schwann cell PMP22 intronic element beta-lactamase assay (AID 624044; calls by dose curve; also: nearly all actives have a fitted effect of over 15% in size); conditions: S16 rat Schwann cells, PMP22 element beta-lactamase FRET, 24 h; series mostly up to 38.3 µM
Procedure, shortened: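 Beta-lactamase reporter under a PMP22 intronic regulatory element in stable S16 rat Schwann cells; 24 h compound exposure. 460 nm blue signal normalized between DMSO (0%) and potassium clavulanate, with 535 nm FRET tracking viability; curves classed by r2 and response.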

[8] = system: 7G8; test: qHTS profiling for inhibitors of Plasmodium falciparum proliferation (AID 504749); also: nearly all actives have a fitted effect of over 60% in size; also: potency is read from the fitted curve at half-maximal effect; conditions: P. falciparum in erythrocytes, SYBR Green DNA, 72 h; series mostly up to 28.7 µM
Procedure, shortened: (§1)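 In a 72 h erythrocytic culture (37 C, humidified, 5% CO2) at 2.5% hematocrit and 0.3% starting parasitemia, compounds were tested; SYBR Green I in detergent lysis buffer stained parasite DNA overnight.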

[9] = system: ATS95; test: as above; conditions: P. falciparum in erythrocytes, SYBR Green DNA, 72 h; series mostly up to 28.7 µM
Procedure, shortened: as §1

[10] = system: CP191; test: as above; conditions: P. falciparum in erythrocytes, SYBR Green DNA, 72 h; series mostly up to 28.7 µM
Procedure, shortened: as §1

[11] = system: CP237; test: as above; conditions: P. falciparum in erythrocytes, SYBR Green DNA, 72 h; series mostly up to 28.7 µM
Procedure, shortened: as §1

[12] = system: Dd2; test: as above; conditions: P. falciparum in erythrocytes, SYBR Green DNA, 72 h; series mostly up to 28.7 µM
Procedure, shortened: as §1

[13] = system: FAB9; test: as above; conditions: P. falciparum in erythrocytes, SYBR Green DNA, 72 h; series mostly up to 28.7 µM
Procedure, shortened: as §1

[14] = system: ICS; test: as above; conditions: P. falciparum in erythrocytes, SYBR Green DNA, 72 h; series mostly up to 28.7 µM
Procedure, shortened: as §1

[15] = system: P93_24; test: as above; conditions: P. falciparum in erythrocytes, SYBR Green DNA, 72 h; series mostly up to 28.7 µM
Procedure, shortened: as §1

[16] = system: SC27B; test: as above; conditions: P. falciparum in erythrocytes, SYBR Green DNA, 72 h; series mostly up to 28.7 µM
Procedure, shortened: as §1

[17] = system: TAB165; test: as above; conditions: P. falciparum in erythrocytes, SYBR Green DNA, 72 h; series mostly up to 28.7 µM
Procedure, shortened: as §1

[18] = biological target: Rap guanine nucleotide exchange factor 3 (Homo sapiens) (UniProt O95398); test: Confirmatory qHTS for antagonist of cAMP-regulated guanine nucleotide exchange factor 3 (EPAC1) (AID 1645880); conditions: EPAC1 Rap1B-BODIPY-GDP exchange, fluorescence; series mostly up to 115 µM; also: nearly all actives have a fitted effect of over 55% in size
Procedure, shortened: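 Released BODIPY-GDP fluoresces less than Rap1-bound BODIPY-GDP; the signal is followed at 480/540 nm at 5-min intervals over 30 min, after 5 min at room temperature. Reactions contain 100 nM EPAC1, 250 nM RAP1B-BODIPY-GDP and 50 uM GDP; results are normalized to ATA and DMSO.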

[19] = Confirmatory qHTS for small molecule stabilizers of the endoplasmic reticulum resident proteome: Secreted ER Calcium Modulated Protein (SERCaMP) assay (AID 1508628); conditions: SERCaMP secreted luciferase ER calcium/proteostasis reporter; series mostly up to 76.3 µM;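 also: SH-SY5Y cells given compound 16 h then thapsigargin 100 nM for 4 h; nearly all actives have a fitted effect of over 40% in size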
Procedure, shortened: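 GLuc-SERCaMP-expressing SH-SY5Y cells, pretreated 16 h with compound, are challenged with thapsigargin to empty ER calcium stores; after 4 h, coelenterazine is added directly to the medium and luminescence is imaged.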

[20] = Cell Viability qHTS for small molecule stabilizers of the endoplasmic reticulum resident proteome (AID 1508629); conditions: cell viability counter-screen, 100 nM thapsigargin for final 4 h;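 also: potency is read from the fitted curve at half-maximal effect; compound exposure about 46 h in total before the viability read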

Measured: Potency

Chain of Rap guanine nucleotide exchange factor 3 (Homo sapiens) (O95398 whole entry, looked up): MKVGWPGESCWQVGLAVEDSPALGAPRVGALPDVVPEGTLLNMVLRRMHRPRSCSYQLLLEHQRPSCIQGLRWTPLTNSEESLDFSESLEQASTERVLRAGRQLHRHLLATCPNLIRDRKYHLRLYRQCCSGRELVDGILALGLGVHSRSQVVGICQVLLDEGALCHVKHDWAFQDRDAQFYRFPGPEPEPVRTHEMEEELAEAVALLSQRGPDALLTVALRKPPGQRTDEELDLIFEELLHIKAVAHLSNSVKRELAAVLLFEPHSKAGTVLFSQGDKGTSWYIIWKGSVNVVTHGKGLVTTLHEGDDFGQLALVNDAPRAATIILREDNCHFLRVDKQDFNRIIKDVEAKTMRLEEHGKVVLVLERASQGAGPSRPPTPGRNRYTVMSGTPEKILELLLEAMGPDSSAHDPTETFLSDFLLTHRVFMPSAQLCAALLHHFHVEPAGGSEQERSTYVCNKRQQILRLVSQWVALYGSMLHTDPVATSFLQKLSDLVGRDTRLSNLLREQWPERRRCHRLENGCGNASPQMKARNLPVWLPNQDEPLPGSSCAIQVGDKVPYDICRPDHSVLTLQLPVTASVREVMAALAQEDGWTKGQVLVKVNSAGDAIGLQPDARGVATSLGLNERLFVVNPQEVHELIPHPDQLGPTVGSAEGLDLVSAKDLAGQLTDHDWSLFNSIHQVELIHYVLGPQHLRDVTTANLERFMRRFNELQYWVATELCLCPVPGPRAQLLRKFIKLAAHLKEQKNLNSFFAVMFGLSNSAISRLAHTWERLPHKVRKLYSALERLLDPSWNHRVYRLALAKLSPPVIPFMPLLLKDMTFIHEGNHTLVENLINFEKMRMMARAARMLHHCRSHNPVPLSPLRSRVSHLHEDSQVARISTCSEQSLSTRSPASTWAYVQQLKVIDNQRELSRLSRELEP
Chain of Muscarinic acetylcholine receptor M1 (Rattus norvegicus) (P08482 whole entry, looked up): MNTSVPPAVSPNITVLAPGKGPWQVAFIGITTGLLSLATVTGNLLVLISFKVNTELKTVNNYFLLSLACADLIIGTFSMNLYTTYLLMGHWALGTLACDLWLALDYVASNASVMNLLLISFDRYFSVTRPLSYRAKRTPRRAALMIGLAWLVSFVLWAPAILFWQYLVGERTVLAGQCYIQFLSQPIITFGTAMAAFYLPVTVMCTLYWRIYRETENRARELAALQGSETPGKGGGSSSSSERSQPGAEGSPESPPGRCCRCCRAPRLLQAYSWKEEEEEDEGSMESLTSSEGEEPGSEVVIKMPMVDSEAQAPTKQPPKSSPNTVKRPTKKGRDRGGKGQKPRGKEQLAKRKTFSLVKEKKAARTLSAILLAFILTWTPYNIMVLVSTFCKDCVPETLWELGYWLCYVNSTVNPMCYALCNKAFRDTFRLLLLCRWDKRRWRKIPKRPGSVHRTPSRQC
Chain of Pyruvate kinase (Leishmania mexicana) (Q27686 2-499 E452W): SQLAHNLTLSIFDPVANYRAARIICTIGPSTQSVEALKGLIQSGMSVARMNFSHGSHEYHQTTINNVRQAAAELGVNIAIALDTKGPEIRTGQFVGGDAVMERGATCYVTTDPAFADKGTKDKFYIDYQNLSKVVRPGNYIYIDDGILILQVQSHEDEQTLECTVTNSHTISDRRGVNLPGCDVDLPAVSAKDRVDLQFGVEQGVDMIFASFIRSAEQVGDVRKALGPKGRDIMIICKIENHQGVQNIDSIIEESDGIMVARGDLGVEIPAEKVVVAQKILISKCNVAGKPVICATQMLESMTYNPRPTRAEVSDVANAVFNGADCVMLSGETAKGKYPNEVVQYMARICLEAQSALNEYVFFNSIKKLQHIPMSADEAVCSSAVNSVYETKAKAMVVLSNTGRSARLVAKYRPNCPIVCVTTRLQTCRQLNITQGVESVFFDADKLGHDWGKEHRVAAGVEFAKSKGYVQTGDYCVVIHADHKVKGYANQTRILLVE
Chain of Alpha-galactosidase A (Homo sapiens) (P06280 whole entry, looked up): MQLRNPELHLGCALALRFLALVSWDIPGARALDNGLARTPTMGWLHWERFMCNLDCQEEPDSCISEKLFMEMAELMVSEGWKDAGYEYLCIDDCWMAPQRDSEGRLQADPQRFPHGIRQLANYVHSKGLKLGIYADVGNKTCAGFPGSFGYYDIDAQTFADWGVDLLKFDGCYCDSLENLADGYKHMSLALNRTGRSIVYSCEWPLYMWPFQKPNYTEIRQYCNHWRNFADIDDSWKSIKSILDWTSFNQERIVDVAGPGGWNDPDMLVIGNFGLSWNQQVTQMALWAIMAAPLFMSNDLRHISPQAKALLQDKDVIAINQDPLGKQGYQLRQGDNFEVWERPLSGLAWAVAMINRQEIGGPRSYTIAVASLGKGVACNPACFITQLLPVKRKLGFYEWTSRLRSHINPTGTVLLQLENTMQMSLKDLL
Chain of Pyruvate kinase PKM (Homo sapiens) (P14618 whole entry, looked up): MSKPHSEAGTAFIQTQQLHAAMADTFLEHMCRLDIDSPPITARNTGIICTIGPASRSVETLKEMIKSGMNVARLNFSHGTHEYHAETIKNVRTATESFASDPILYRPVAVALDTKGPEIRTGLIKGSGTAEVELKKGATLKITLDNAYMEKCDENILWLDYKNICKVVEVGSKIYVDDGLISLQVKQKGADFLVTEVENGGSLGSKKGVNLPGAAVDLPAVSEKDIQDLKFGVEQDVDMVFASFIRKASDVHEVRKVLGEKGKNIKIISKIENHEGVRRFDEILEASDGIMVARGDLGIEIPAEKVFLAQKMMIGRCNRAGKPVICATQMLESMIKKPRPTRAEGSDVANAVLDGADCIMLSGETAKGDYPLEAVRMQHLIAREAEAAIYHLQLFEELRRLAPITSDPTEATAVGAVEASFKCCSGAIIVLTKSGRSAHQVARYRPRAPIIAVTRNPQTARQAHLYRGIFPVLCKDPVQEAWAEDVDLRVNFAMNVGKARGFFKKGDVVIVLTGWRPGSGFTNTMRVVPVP

CN1CCN(CCC=C2c3ccccc3Sc3ccc(S(=O)(=O)N(C)C)cc32)CC1
active: [8] 5.01 µM | [9] 11.2 µM | [10] 12.6 µM | [11] 11.2 µM | [12] 12.6 µM | [14] 7.94 µM | [15] 12.6 µM | [16] 11.2 µM | [17] 8.91 µM
inactive: [1] | [2] | [3] | [4] | [5] | [6] | [7] | [13]

C#C[C@]1(OC(C)=O)CC[C@H]2[C@@H]3CCC4=CC(=O)CC[C@@H]4[C@H]3CC[C@@]21C
inactive: [18]

CS(=O)(=O)CCNCc1nc(-c2ccc3ncnc(Nc4ccc(OCc5cccc(F)c5)c(Cl)c4)c3c2)cs1
active: [20] 15.8 µM
inactive: [19]
